Results as given in PubChem BioAssay AID1345085 (National Center for Advancing Translational Sciences (NCATS), 2018).
Records with an inconclusive call do not appear. The source made the active and inactive calls. Calls follow the shape of the dose curve; as a rule, active = well fitted cell-killing curve with a large enough effect; inconclusive = small, poorly fitted or top-dose-only effect, or effect the other way; inactive = no such curve, though single readings can be large or run the other way.

System: PA-1
Experiment: Confirmatory qHTS for gynecologic anti-cancer compounds from libraries of approved drugs and bioactive compounds; also: nearly all actives have a fitted effect of over 55% in size
Conditions: gynecologic cancer cell panel viability, ATPlite luminescence, 48 h; series mostly up to 57.6 µM
Summary of the method: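 Cells (1,000/well) were plated, left 16 h at 37 C/5% CO2, then given compound at 11 concentrations (1:3) from 57.5 uM to 0.977 nM for 48 h. ATPlite luminescence after 15 min at room temperature gave IC50 values.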
Potency is read from the fitted curve at half-maximal effect.

SMILES | Potency
O=C(/C=C/c1cccc(S(=O)(=O)Nc2ccccc2)c1)NO | 0.595 µM (active)
CO[C@@]12[C@H](COC(N)=O)C3=C(C(=O)C(C)=C(N)C3=O)N1C[C@@H]1N[C@@H]12 | inactive
COc1cc(N2CCC(N(C)C)CC2)ccc1Nc1ncc(Cl)c(Nc2ccccc2P(C)(C)=O)n1 | 6.11 µM (active)
CC(Oc1ccc2[nH]nc(/C=C/c3cnn(CCO)c3)c2c1)c1c(Cl)cncc1Cl (stereo not given) | 1.93 µM (active)
CC[C@]1(O)C[C@H]2CN(CCc3c([nH]c4ccccc34)[C@@](C(=O)OC)(c3cc4c(cc3OC)N(C=O)[C@H]3[C@@](O)(C(=O)OC)[C@H](OC(C)=O)[C@]5(CC)C=CCN6CC[C@]43[C@@H]65)C2)C1 | 0.172 µM (active)
COc1cc(F)c(F)c(Nc2ccc(I)cc2F)c1NS(=O)(=O)C1(CC(O)CO)CC1 (stereo not given) | inactive
Cc1nc(NC(=O)N2CCCC2C(N)=O)sc1-c1csc(C(C)(C)C)n1 (stereo not given) | 27.3 µM (active)
CC(C)C[C@H](NC(=O)[C@@H](NC(=O)c1cccc(-c2ccccc2)n1)[C@@H](C)O)B(O)O | 0.0385 µM (active)
CN[C@@H](C)C(=O)N[C@H]1CN(C(=O)CC(C)C)CC[C@H]2CC[C@@H](C(=O)NC(c3ccccc3)c3ccccc3)N2C1=O | inactive
CCc1cccc(CC)c1NC(=O)N1Cc2[nH]nc(NC(=O)c3ccc(N4CCN(C)CC4)cc3)c2C1 | 2.43 µM (active)
O=C1c2c(O)ccc(O)c2C(=O)c2c(NCCNCCO)ccc(NCCNCCO)c21 | 0.432 µM (active)
COCCOc1ccc2c(c1)ncn2-c1ccc2cccc(N3CCC(N)CC3)c2n1 | 4.85 µM (active)
N#CC1(c2cccc(C(=O)Nc3cc(Oc4ccc5nc(NC(=O)C6CC6)sc5n4)ccc3F)c2Cl)CC1 | 8.63 µM (active)
CCN(CC)CCCC(C)Nc1c2ccc(Cl)cc2nc2ccc(OC)cc12 (stereo not given) | 27.3 µM (active)
COc1ccc(-c2cc3nccn3c(Nc3ncccc3C(N)=O)n2)cc1OC | 6.11 µM (active)
Cc1ccc(C(=O)Nc2cccc(C(F)(F)F)c2)cc1-c1ccc2nc(NCCN3CCOCC3)ncc2c1 | 17.2 µM (active)
O=C(O)c1ccc(Nc2ncc3c(n2)-c2ccc(Cl)cc2C(c2c(F)cccc2F)=NC3)cc1 | 0.968 µM (active)
Fc1cc(-c2cccc3ncc(-c4cnn(C5CCNCC5)c4)nc23)cc(F)c1CN1CCOCC1 | 27.3 µM (active)
CNC1CCC(N(Cc2cccc(-c3ccncc3)c2)C(=O)c2sc3ccccc3c2Cl)CC1 (stereo not given) | 24.3 µM (active)
CCN(CC)CCNC(=O)c1c(C)[nH]c(/C=C2\C(=O)Nc3ccc(F)cc32)c1C | 8.91 µM (active)

SMILES | Potency
O=C1N(c2ccccc2)c2ccccc2C1(Cc1ccncc1)Cc1ccncc1 | inactive
COc1ccc(CCC(=O)c2c(O)cc(O[C@@H]3O[C@H](CO)[C@@H](O)[C@H](O)[C@H]3O[C@@H]3O[C@@H](C)[C@H](O)[C@@H](O)[C@H]3O)cc2O)cc1O | inactive
O=C(c1ccc(F)c(F)c1Nc1ccc(I)cc1F)N1CC(O)([C@@H]2CCCCN2)C1 | 15.3 µM (active)
CC(C)(C(=O)NCC(F)(F)C(F)(F)F)C(=O)NC1C(=O)Nc2ccccc2-c2ccccc21 (stereo not given) | 9.68 µM (active)
O=C1Cc2cc(CCN3CCN(c4nsc5ccccc45)CC3)c(Cl)cc2N1 | 24.3 µM (active)
CCS(=O)(=O)N1CCN(c2ccc(Nc3ncc(C(N)=O)c(NC4CC4)n3)cc2)CC1 | 3.85 µM (active)
Cc1ccc(C(=O)N(CCCN)C(c2oc3cc(Cl)ccc3c(=O)c2Cc2ccccc2)C(C)C)cc1 (stereo not given) | 0.0137 µM (active)
Cc1cc(SCc2sc(-c3ccc(C(F)(F)F)cc3)nc2C)ccc1OCC(=O)O | inactive
Cn1cc(-c2ccc3ncc(Cc4ccc5ncccc5c4)n3n2)cn1 | inactive
Cc1ccc(C(N)=O)cc1Nc1nccc(-c2cn(C(C)C)c3cnccc23)n1 | 1.37 µM (active)
C1CCC(C(CC2CCCCN2)C2CCCCC2)CC1 (stereo not given) | 27.3 µM (active)
CC[C@]1(O)C[C@@H]2CN(CCc3c([nH]c4ccccc34)[C@@](C(=O)OC)(c3cc4c(cc3OC)N(C)[C@H]3[C@@](O)(C(=O)OC)[C@H](OC(C)=O)[C@]5(CC)C=CCN6CC[C@]43[C@@H]65)C2)C1 | 0.109 µM (active)
CC(C)Oc1ccc(C(=O)NC(CNC(=O)CN(C)C)Cc2ccc(-c3cn4cccc(C(C)O)c4n3)cc2)cc1Cl (stereo not given) | 0.243 µM (active)
O=C(NOC[C@H](O)CO)c1ccc(F)c(F)c1Nc1ccc(I)cc1F | 3.85 µM (active)
CN1CCN(Cc2ccc(NC(=O)Nc3ccc(Oc4cc(NC(=O)C5CC5)ncn4)cc3)cc2C(F)(F)F)CC1 | 0.193 µM (active)
NCCOc1cc(C(=O)Nc2cc(OCCN)c3ccccc3n2)nc(C(=O)Nc2cc(OCCN)c3ccccc3n2)c1 | 19.3 µM (active)
COc1c(C)c2c(c(O)c1C/C=C(\C)CCC(=O)O)C(=O)OC2 | 2.17 µM (active)
CN1CCN(c2ccc(OC(F)(F)F)c(Nc3ncc4c(n3)-c3c(c(C(N)=O)nn3CCO)CC4)c2)CC1 | 0.153 µM (active)
Cc1cc(Nc2nc(N[C@@H](C)c3ccc(F)cc3)c(C#N)cc2F)n[nH]1 | 3.06 µM (active)
COc1cc(Nc2ncc3c(n2)-c2ccc(Cl)cc2C(c2c(F)cccc2OC)=NC3)ccc1C(=O)O | 0.193 µM (active)
